Laboratory results reported in PubChem BioAssay (NCI).
About 79,000 compounds went through this panel and 15% of them were active in at least one assay; those are over-represented in the sample as a whole. The source made the active and inactive calls. No stated cut-off is given here; in the data, active means growth inhibition above about 70%; inactive means the rest.

Columns and labels:
[1] = NCI Yeast Anticancer Drug Screen. Data for the rad52 strain (AID 147);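 further: 0% = growth of vehicle-treated control cultures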; settings: S. cerevisiae rad52 mutant growth inhibition, active compounds read high
How it was run: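 Screen used a yeast mutant impaired in DNA repair. After compound exposure, growth was measured. Values reflect inhibition compared with vehicle-treated cells.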

[2] = NCI Yeast Anticancer Drug Screen. Data for the wt1 strain (AID 149);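 further: 0% = growth of vehicle-treated wt1 cultures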; settings: S. cerevisiae wt1 strain (SPY 50644) growth inhibition, active compounds read high
How it was run: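 Vehicle-normalised growth inhibition; strain wt1; compound exposure.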

[3] = NCI Yeast Anticancer Drug Screen. Data for the rad50EPP+ strain (AID 151);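 further: 0% = growth of vehicle-treated control cultures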; settings: S. cerevisiae rad50 mutant strain, active compounds read high
How it was run: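 Exposing the rad50EPP+ strain to each compound, growth was compared with vehicle-only cultures to give inhibition.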

[4] = NCI Yeast Anticancer Drug Screen. Data for the mgt1 strain (AID 153); settings: S. cerevisiae mgt1 mutant growth inhibition, active compounds read high
How it was run: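 Genetically defined yeast (mgt1) treated with compound; inhibition of growth expressed against vehicle-treated controls.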

[5] = NCI Yeast Anticancer Drug Screen. Data for the rad50 strain (AID 155);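 further: 0% = growth of vehicle-only cultures of the same strain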; settings: S. cerevisiae rad50 strain growth inhibition, active compounds read high
How it was run: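 A DNA repair-deficient yeast mutant serves as the test organism; compound-induced growth inhibition is calculated against vehicle-treated cells.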

[6] = NCI Yeast Anticancer Drug Screen. Data for the mec2-1 strain (AID 157); settings: S. cerevisiae mec2-1 strain, active compounds read high
How it was run: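 Readout is yeast growth inhibition, normalised to vehicle-treated controls, in the mec2-1 strain exposed to compound.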

[7] = NCI Yeast Anticancer Drug Screen. Data for the rad14 strain (AID 159);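 further: 0% = growth of vehicle-treated control cultures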; settings: S. cerevisiae rad14 strain growth inhibition, active compounds read high
How it was run: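 Vehicle-treated cultures served as the baseline for growth inhibition of a DNA repair-mutant yeast strain exposed to each compound.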

[8] = NCI Yeast Anticancer Drug Screen. Data for the sgs1 mgt1 strain (AID 161);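 further: 0% = growth of cultures given vehicle only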; settings: S. cerevisiae sgs1 mgt1 strain, active compounds read high
How it was run: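 Growth of a repair-deficient yeast mutant was monitored after compound treatment and expressed as inhibition relative to vehicle-treated cultures.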

[9] = NCI Yeast Anticancer Drug Screen. Data for the CLN2oe strain (AID 163);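 further: 0% = growth of vehicle-only control cultures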; settings: S. cerevisiae CLN2oe strain, active compounds read high
How it was run: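 Values reflect how much compound exposure reduced yeast growth, referenced to vehicle-exposed cells. Assay organism is a strain with a defined genetic change affecting cell-cycle control.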

[10] = NCI Yeast Anticancer Drug Screen. Data for the cln2 rad14 strain (AID 165);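 further: 0% = growth equal to vehicle treated cultures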; settings: S. cerevisiae cln2 rad14 strain, active compounds read high
How it was run: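 Relative to vehicle controls, growth inhibition of compound-treated cln2 rad14 yeast was recorded.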

[11] = NCI Yeast Anticancer Drug Screen. Data for the bub3 strain (AID 167); settings: S. cerevisiae bub3 mutant strain, active compounds read high
How it was run: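 Inhibition values come from growth of compound-treated mutant yeast normalised to vehicle-treated controls.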

[12] = NCI Yeast Anticancer Drug Screen. Data for the wt2 strain (AID 169);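 further: 0% = growth of vehicle-treated yeast cultures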; settings: S. cerevisiae wt2 strain growth inhibition, active compounds read high
How it was run: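 Values express reduction in yeast growth under compound treatment, referenced to vehicle-treated cells.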

[13] = NCI Yeast Anticancer Drug Screen. Data for the mlh1 strain (AID 171);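 further: 0% = growth of vehicle-treated control cultures of the same strain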; settings: S. cerevisiae mlh1 strain growth inhibition, active compounds read high
How it was run: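 Steps: expose the defined-mutant yeast strain to compound; expose a parallel culture to vehicle; measure growth; express compound effect as inhibition relative to the vehicle culture.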

[14] = NCI Yeast Anticancer Drug Screen. Data for the sgs1 strain (AID 173);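 further: 0% = growth of vehicle-only control cultures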; settings: S. cerevisiae sgs1 mutant, active compounds read high
How it was run: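 Treat defined-mutant yeast with compound; measure growth; calculate inhibition relative to vehicle-treated cells.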

[15] = NCI Yeast Anticancer Drug Screen. Data for the mlh1 rad18 strain (AID 175); settings: S. cerevisiae mlh1 rad18 strain growth inhibition, active compounds read high
How it was run: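 Test agents were incubated with a yeast strain of defined genotype (DNA damage repair defect). Inhibition of growth was derived by comparison with vehicle-exposed cultures.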

[16] = NCI Yeast Anticancer Drug Screen. Data for the rad18 strain (AID 177); settings: S. cerevisiae rad18 mutant growth inhibition, active compounds read high
How it was run: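 A genetically defined yeast mutant impaired in DNA damage repair was treated with test compounds, then its growth was measured against cultures receiving vehicle alone.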

[17] = at 5.0 µM (retest, dose inferred, filed as 0.5)
[18] = at 50.0 µM (retest, dose inferred, filed as 5.0)

Measured: growth inhibition

Cc1ccc2c(c1)C1(SC(C)C(=O)N1c1ccc(Cl)cc1)C(=O)N2 (stereo unspecified)
inactive: [1]; at 1.2 µM 0% | [1]; at 3.7 µM 4% | [1]; at 11.0 µM 16% | [2]; at 1.2 µM 0% | [2]; at 3.7 µM 5% | [2]; at 11.0 µM 4% | [2]; at 33.0 µM 55% | [3]; at 1.2 µM -2% | [3]; at 3.7 µM -1% | [3]; at 11.0 µM 1% | [3]; at 33.0 µM -2% | [3]; at 100.0 µM -3% | [4]; at 1.2 µM -5% | [4]; at 3.7 µM -6% | [4]; at 11.0 µM 3% | [5]; at 1.2 µM -2% | [5]; at 3.7 µM 1% | [5]; [17] 12% | [5]; at 11.0 µM 9% | [6]; at 1.2 µM -2% | [6]; at 3.7 µM 5% | [6]; [17] -12% | [6]; at 11.0 µM 12% | [6]; [18] 17% | [7]; at 1.2 µM -3% | [7]; at 3.7 µM 3% | [7]; at 11.0 µM 12% | [8]; [17] 8% | [9]; at 1.2 µM -1% | [9]; at 3.7 µM -11% | [9]; at 11.0 µM 4% | [10]; [17] 4% | [10]; [18] 49% | [11]; at 1.2 µM 3% | [11]; at 3.7 µM 10% | [11]; [17] 19% | [11]; at 11.0 µM 30% | [12]; at 1.2 µM -2% | [12]; at 3.7 µM 1% | [12]; at 11.0 µM 8% | [13]; at 1.2 µM -1% | [13]; at 3.7 µM 3% | [13]; at 11.0 µM 17% | [14]; at 1.2 µM 2% | [14]; at 3.7 µM 7% | [14]; at 11.0 µM 25% | [15]; [17] 51%
active: [1]; at 33.0 µM 96% | [1]; at 100.0 µM 99% | [2]; at 100.0 µM 99% | [4]; at 33.0 µM 94% | [4]; at 100.0 µM 99% | [5]; at 33.0 µM 94% | [5]; [18] 97% | [5]; at 50.0 µM 98.8% | [5]; at 100.0 µM 99% | [6]; at 33.0 µM 85% | [6]; at 50.0 µM 98.5% | [6]; at 100.0 µM 99% | [7]; at 33.0 µM 96% | [7]; at 100.0 µM 99% | [8]; [18] 94% | [8]; at 50.0 µM 99.4% | [9]; at 33.0 µM 91% | [9]; at 100.0 µM 99% | [10]; at 50.0 µM 97.7% | [11]; at 33.0 µM 90% | [11]; [18] 88% | [11]; at 50.0 µM 74.5% | [11]; at 100.0 µM 99% | [12]; at 33.0 µM 98% | [12]; at 100.0 µM 99% | [13]; at 33.0 µM 95% | [13]; at 100.0 µM 99% | [14]; at 33.0 µM 94% | [14]; at 100.0 µM 99% | [15]; [18] 98% | [15]; at 50.0 µM 99%

Cc1ccc(NCCNCCO)c2c(=O)c3cc(O)ccc3sc12
active: [1]; at 33.0 µM 90% | [1]; at 100.0 µM 93% | [4]; at 100.0 µM 90% | [5]; at 33.0 µM 93% | [5]; [18] 99% | [5]; at 50.0 µM 80.8% | [5]; at 100.0 µM 95% | [6]; [18] 99% | [6]; at 50.0 µM 71.8% | [7]; at 100.0 µM 97% | [8]; [18] 99% | [8]; at 50.0 µM 89.2% | [9]; at 100.0 µM 96% | [10]; [18] 100% | [10]; at 50.0 µM 88.9% | [11]; [18] 99% | [11]; at 50.0 µM 89.2% | [11]; at 100.0 µM 96% | [13]; at 100.0 µM 93% | [14]; at 100.0 µM 91% | [15]; [18] 99% | [15]; at 50.0 µM 81.7% | [16]; at 100.0 µM 93%
inactive: [1]; at 1.2 µM -5% | [1]; at 3.7 µM 12% | [1]; at 11.0 µM 30% | [2]; at 1.2 µM 10% | [2]; at 3.7 µM -9% | [2]; at 11.0 µM -5% | [2]; at 33.0 µM -1% | [2]; at 100.0 µM 18% | [3]; at 1.2 µM 12% | [3]; at 3.7 µM 22% | [3]; at 11.0 µM 25% | [3]; at 33.0 µM 36% | [3]; at 100.0 µM 51% | [4]; at 1.2 µM -10% | [4]; at 3.7 µM 1% | [4]; at 11.0 µM -11% | [4]; at 33.0 µM -1% | [5]; at 1.2 µM 4% | [5]; at 3.7 µM 4% | [5]; [17] 49% | [5]; at 11.0 µM 28% | [6]; at 1.2 µM 5% | [6]; at 3.7 µM -13% | [6]; [17] 21% | [6]; at 11.0 µM -11% | [6]; at 33.0 µM -10% | [6]; at 100.0 µM 58% | [7]; at 1.2 µM -18% | [7]; at 3.7 µM -4% | [7]; at 11.0 µM -2% | [7]; at 33.0 µM 0% | [8]; [17] 8% | [9]; at 1.2 µM 6% | [9]; at 3.7 µM 14% | [9]; at 11.0 µM 24% | [9]; at 33.0 µM 23% | [10]; [17] 17% | [11]; at 1.2 µM -24% | [11]; at 3.7 µM 0% | [11]; [17] 18% | [11]; at 11.0 µM 0% | [11]; at 33.0 µM -2% | [12]; at 1.2 µM 10% | [12]; at 3.7 µM 3% | [12]; at 11.0 µM 4% | [12]; at 33.0 µM 63% | [12]; at 100.0 µM 24% | [13]; at 1.2 µM -20% | [13]; at 3.7 µM -8% | [13]; at 11.0 µM -18% | [13]; at 33.0 µM -10% | [14]; at 1.2 µM 15% | [14]; at 3.7 µM 35% | [14]; at 11.0 µM 43% | [14]; at 33.0 µM 48% | [15]; [17] 13% | [16]; at 1.2 µM -35% | [16]; at 3.7 µM -30% | [16]; at 11.0 µM -27% | [16]; at 33.0 µM -5%
